PubChem BioAssay AID1347426 (Functional Genomics Laboratory (NCATS/FGL), 2020)
Screen size: about 31,000 sequences; about 1,400 (4.5%) were called active.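 Rule for the calls: active = median seed-adjusted z-score above 1 or below -1; inactive = the rest.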 The sample as a whole holds a higher share of actives than the screen did.

Experiment: Novel Modifiers of Survival Motor Neuron (SMN) Protein: Gene Identification via Genome-wide siRNA Screen;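 note: luminescence tracks full-length SMN protein made from the SMN2 reporter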
Details: HEK293T SMN2-luciferase reporter, siRNA knockdown, 72 h; actives lie on both sides
How it was run: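 Luciferase signal, proportional to full-length SMN made from an SMN2 cDNA reporter in stable HEK293T cells, was read 72 h after siRNA reverse transfection. Values were expressed as MAD scores after non-targeting-control normalization and log10 conversion; seed analysis flagged off-targets.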

Sequence | median seed-adjusted z-score
UGACGUAGGCAUAAACGGATT against PCDH11Y | 0.186 (inactive)
GACCCAUGGUAAAAUGCAATT against TWIST1 | -0.159 (inactive)
AUACUACGUUGAUUACAAATT against LRRTM1 | -0.528 (inactive)
GACUUGGAGUUUCAGGCAATT against XPC | -0.564 (inactive)
AGUAGAACGUGUACGCAGATT against MGST1 | -0.0144 (inactive)
GGAGAUAUUUUUGACGGAATT against ZFHX3 | 0.045 (inactive)
GGCUAGUACUGACAGAUGATT against CREB3 | 0.0509 (inactive)
GCUACAACGGAAACAAUCATT against MSTN | -0.639 (inactive)
GGAAACUCGUGGACUAUGATT against BIN2 | 0.205 (inactive)
GGGAGGAUUUGAUCGGACATT against SPEN | -1.69 (active)
GGCUAUCAUCUACACCCGATT against UGCG | 0.492 (inactive)
AUCCGAUGGUGGUUACUGATT against MCOLN1 | -0.522 (inactive)
CAAAUUGAGUCACUCUUAATT against MGAT2 | -0.124 (inactive)
GUAUUAUUUUCGUACACGATT against RABL3 | 0.843 (inactive)
GCAAUUACAUUGUACGCUUTT against ETFDH | 0.154 (inactive)
GAGCUAGCGAAUAACCUUATT against DDX42 | -2.13 (active)
CGAUCGAGUGGAUGAAGAATT against MMP24 | -1.28 (active)
GAACCAUCUCAAUACUAUUTT against DACH2 | -0.00102 (inactive)
AGAGGAAGAUAGAUUUUCUTT against PFDN5 | 0.562 (inactive)
CCCAAUCAAGUGUUACAAATT against JMJD1C | 0.0338 (inactive)
ACUUCAAGCUCCUAAGCCATT against HBA1 | -1.03 (active)
CUGUCAAUGUUAUUACUCUTT against TSG101 | 1.48 (active)
GGCUGAUUACGUUCGGGAATT against MYL2 | -0.0369 (inactive)

Sequence | median seed-adjusted z-score
GAAAGACAGAUCAAGAUUUTT against HOXB7 | -0.153 (inactive)
GCGUAAUUUGGACCUCUUUTT against ZDHHC21 | 0.216 (inactive)
CCGUCAAGGUCGUCAUACATT against NTSR1 | -1.1 (active)
ACAUAUAGGUAUCGACCAATT against PRICKLE2 | -1.12 (active)
CGACAAGUCUUCGACCUGATT against DGKZ | 0 (inactive)
GGCUUGAGAGCUUACAUCATT against PPP2R5C | 1.14 (active)
GAUUAUAUUUGUCCAGCUATT against ESR2 | -1.1 (active)
GACCGACUGCAGAACAAUATT against PDE6B | -0.336 (inactive)
CAAAAUCCUUUGUGAGUAATT against GPR174 | -0.324 (inactive)
GAACCUGGAUCACAUAAUATT against DFFB | 0.242 (inactive)
GCAUAUUCCGGUGAUAACUTT against RAB6C | -1.08 (active)
CACAAUGAGUUAACUGAUATT against LILRB4 | -0.104 (inactive)
GGACCUCAAAGUUGUCUAUTT against AP1S1 | -1.04 (active)
GGCUAAGAAUGACCAUUAUTT against NPR2 | 0.0712 (inactive)
AGUACUUCCUGACGAUGGATT against CST6 | -0.237 (inactive)
AGAUCAAGCUCCUCAACAATT against KRT4 | 0.336 (inactive)
CCAUUGCAAUCAACACCAATT against ALOX5 | -0.201 (inactive)
CAAGAACGUGUACAAGUUUTT against RPN2 | -0.217 (inactive)
GAAACUCUCUUCAAGUCUATT against CKB | -0.236 (inactive)
GCGAAUUCAUAAGUCCAUUTT against MTMR9 | 0.133 (inactive)
GCUUAUUAGCCUCCAAUUUTT against ZSCAN5A | 0.31 (inactive)
CCUGAAUCCUUAGACUUAATT against PROX1 | -0.372 (inactive)
UCGCAAAGGUGAACACUCATT against PIN1 | 0.156 (inactive)

Sequence | median seed-adjusted z-score
GGAACGAGGUGUCAGCUCUTT against RFXANK | -0.0665 (inactive)
GCACGAGGUUUUCACCUAUTT against SRMS | -1.58 (active)
CAUCAAAACUUGGAGAGCATT against FN3K | -0.508 (inactive)
GGAAGAUUAUUACAGUCGATT against RERE | 0.129 (inactive)
GGAAUGAUCUGACUAACUUTT against PECI | -0.0254 (inactive)
CAUUCGUCGUAACUUUACATT against MIPEP | -0.169 (inactive)
GAAUCCUGAUGGGUAUGAATT against CPD | -0.198 (inactive)
GCCUCACAGGUGCAUCAUATT against TSC2 | 1.11 (active)
CCAGCUCUGGAAUUAGAUATT against NRBP1 | -1.13 (active)
CUACUGGACUGAUCAAGCUTT against CTCFL | -0.362 (inactive)
AGAUGAUCGCUGAGUUCAATT against TNNC2 | -0.773 (inactive)
CGAUUACGCUUCAGAGAUATT against PTP4A2 | -1.45 (active)
AGACGGUGACUUACAAAAATT against ARF6 | -0.805 (inactive)
CACCUACGAUAGCUACUAUTT against NKTR | -1.1 (active)
GAAACGAACUGGGCAGUAUTT against FGF2 | 0.0208 (inactive)
GCUCUUCGAGAGAACCUGUTT against TUBG1 | 0.618 (inactive)
GCAUGCAGAUGUUCGGCAATT against CACNA1F | 0.22 (inactive)
GGACAUUGGACUAACCCAATT against EFHB | 0.675 (inactive)
GAGCGUGACUGGGUUCUAATT against DDX5 | 0.891 (inactive)
CGUGUGAUCCAGAGACUUATT against KRT1 | -0.362 (inactive)
ACAGAUCCAUUUUUAGGGATT against PKIG | 0.0916 (inactive)
GCGAGUGUGAGAAAACAUUTT against ZFP3 | 0 (inactive)
CAGUCGAACCUUUCCCAGATT against MSRA | -0.0316 (inactive)
